# PubChem BioAssay (NCATS)
# “And” between values parts separate entries of the source, which are not always exact repeats. Equal values may be shown once. Inconclusive results are not listed. A structure can be active in one record and inactive in another. Unmarked numbers belong to inactive results. The list shows a part of the results. A call without a number means that no potency is given here. The source made the active and inactive calls. Unless noted, calls follow the shape of the dose curve; as a rule, active = well fitted curve in the direction sought with a large enough effect; inconclusive = small, poorly fitted or top-dose-only effect, or another doubt; inactive = no such curve, though single readings can be large; an effect the other way counts as inactive or inconclusive.
# Experiments:
# [1] = qHTS for Inhibitors of Plasmodium falciparum (DD2) proliferation (AID 504314); also: potency is read from the fitted curve at half-maximal effect;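 as to activity, negative = inhibition: parasite DNA measured by SYBR Green fluorescence after red cell lysis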
# Outline: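 Erythrocytes infected with P. falciparum Dd2 (0.3% parasitemia, 2.5% hematocrit) exposed to compound 72 h at 37C, 5% CO2. Parasite DNA quantified by SYBR Green fluorescence after saponin/Triton lysis overnight; normalized to 0.29 uM artemisinin and DMSO.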
# [2] = qHTS for Inhibitors of Plasmodium falciparum (GB4) proliferation (AID 504315); also: nearly all actives have a fitted effect of over 50% in size; also: potency is read from the fitted curve at half-maximal effect
# Outline: (§1)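 Erythrocytes infected with P. falciparum line (0.3% parasitemia, 2.5% hematocrit final) incubated with compounds 72 h at 37 °C, 5% CO2; SYBR Green lysis buffer added, fluorescence read next day. Normalized to 0.29 uM artemisinin and DMSO.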
# [3] = qHTS for Inhibitors of Plasmodium falciparum (7G8) proliferation (AID 504316); also: nearly all actives have a fitted effect of over 65% in size; also: potency is read from the fitted curve at half-maximal effect; as to activity change, negative = inhibition: series mostly up to about 6.7 µM
# Outline: as §1
# [4] = qHTS for Inhibitors of Plasmodium falciparum (HB3) proliferation (AID 504318); also: nearly all actives have a fitted effect of over 60% in size
# Outline: as §1
# [5] = qHTS for Inhibitors of Plasmodium falciparum (CP250) proliferation (AID 504320)
# Outline: as §1
# [6] = target: Atrial natriuretic peptide receptor 1 (Homo sapiens) (UniProt P16066); assay: Natriuretic polypeptide receptor (hNpr1) antagonism - Pilot CMLD screen (AID 1347052; calls by dose curve;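 also: HEK293 cells with hNpr1 stimulated by hNppA peptide at 0.1 nM; cGMP level read as GloSensor luciferase luminescence after agonist stimulation; series mostly up to about 9.2 µM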)
# Chain of Atrial natriuretic peptide receptor 1 (Homo sapiens) (P16066 whole entry, looked up): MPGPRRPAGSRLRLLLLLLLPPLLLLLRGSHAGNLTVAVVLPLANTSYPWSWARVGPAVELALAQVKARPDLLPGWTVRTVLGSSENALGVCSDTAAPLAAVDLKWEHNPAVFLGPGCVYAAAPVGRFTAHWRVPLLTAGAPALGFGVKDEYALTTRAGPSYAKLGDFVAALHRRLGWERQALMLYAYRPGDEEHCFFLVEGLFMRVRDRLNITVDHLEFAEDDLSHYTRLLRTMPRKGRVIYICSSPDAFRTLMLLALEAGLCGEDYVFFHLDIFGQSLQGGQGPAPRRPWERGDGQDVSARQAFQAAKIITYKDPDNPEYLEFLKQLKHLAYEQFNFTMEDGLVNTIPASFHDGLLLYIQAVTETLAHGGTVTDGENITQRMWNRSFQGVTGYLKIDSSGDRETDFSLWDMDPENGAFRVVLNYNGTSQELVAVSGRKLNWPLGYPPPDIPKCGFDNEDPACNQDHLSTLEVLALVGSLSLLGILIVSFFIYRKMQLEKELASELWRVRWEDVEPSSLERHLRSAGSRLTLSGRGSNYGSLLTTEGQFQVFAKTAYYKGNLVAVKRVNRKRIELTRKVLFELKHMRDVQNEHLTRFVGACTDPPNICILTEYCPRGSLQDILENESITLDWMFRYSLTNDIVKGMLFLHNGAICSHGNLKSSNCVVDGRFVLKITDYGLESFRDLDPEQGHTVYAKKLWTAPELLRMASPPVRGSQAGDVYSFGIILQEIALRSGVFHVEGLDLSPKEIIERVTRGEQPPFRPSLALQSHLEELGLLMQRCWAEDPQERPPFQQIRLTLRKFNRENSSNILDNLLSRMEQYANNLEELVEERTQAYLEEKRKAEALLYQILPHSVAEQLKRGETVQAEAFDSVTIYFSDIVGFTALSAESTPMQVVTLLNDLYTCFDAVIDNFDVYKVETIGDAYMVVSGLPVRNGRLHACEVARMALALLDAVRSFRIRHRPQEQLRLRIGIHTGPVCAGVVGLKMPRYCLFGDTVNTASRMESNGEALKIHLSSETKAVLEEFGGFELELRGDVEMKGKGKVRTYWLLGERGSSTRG
# [7] = target: Tyrosyl-DNA phosphodiesterase 1 (Homo sapiens) (UniProt Q9NUW8); assay: Confirmation Assay for Inhibitors of Tyrosyl-DNA Phosphodiesterase (TDP1) (AID 489007); conditions: recombinant human TDP1 enzymatic activity, dose-response; also: potency is read from the fitted curve at half-maximal effect; nearly all actives have a fitted effect of over 40% in size
# Chain of Tyrosyl-DNA phosphodiesterase 1 (Homo sapiens) (Q9NUW8 whole entry, looked up): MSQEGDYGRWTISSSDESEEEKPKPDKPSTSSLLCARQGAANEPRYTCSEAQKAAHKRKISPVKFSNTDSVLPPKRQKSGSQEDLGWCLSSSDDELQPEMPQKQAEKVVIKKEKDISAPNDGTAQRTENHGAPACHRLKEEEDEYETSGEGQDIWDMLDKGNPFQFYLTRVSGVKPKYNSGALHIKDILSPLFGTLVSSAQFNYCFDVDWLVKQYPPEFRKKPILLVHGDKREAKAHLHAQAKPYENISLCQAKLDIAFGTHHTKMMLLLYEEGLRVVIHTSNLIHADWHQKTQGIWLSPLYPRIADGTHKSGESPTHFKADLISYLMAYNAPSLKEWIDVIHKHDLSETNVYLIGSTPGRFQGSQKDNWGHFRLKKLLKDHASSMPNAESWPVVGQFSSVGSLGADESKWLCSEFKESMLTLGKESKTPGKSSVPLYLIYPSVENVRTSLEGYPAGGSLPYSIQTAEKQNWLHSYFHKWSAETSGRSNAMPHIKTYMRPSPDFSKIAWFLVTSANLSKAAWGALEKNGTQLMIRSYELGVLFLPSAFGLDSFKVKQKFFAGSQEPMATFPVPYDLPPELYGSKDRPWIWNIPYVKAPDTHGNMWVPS
# Outline: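 Confirmation of primary-screen follow-ups in a qHTS format. Substrate cleavage by Tdp1 (1 nM) of a 3'-phosphotyrosine-FITC, 5'-biotin oligo (15 nM) was monitored as decreased AlphaScreen signal after a 5 min room-temperature reaction.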
# [8] = target: Vitamin D3 receptor (Homo sapiens) (UniProt P11473); assay: qHTS for Inhibitors of the vitamin D receptor (VDR): Hit Validation in Primary Screen (AID 602199); conditions: VDR-coactivator inhibition assay, qHTS confirmation; also: potency is read from the fitted curve at half-maximal effect
# Chain of Vitamin D3 receptor (Homo sapiens) (P11473 whole entry, looked up): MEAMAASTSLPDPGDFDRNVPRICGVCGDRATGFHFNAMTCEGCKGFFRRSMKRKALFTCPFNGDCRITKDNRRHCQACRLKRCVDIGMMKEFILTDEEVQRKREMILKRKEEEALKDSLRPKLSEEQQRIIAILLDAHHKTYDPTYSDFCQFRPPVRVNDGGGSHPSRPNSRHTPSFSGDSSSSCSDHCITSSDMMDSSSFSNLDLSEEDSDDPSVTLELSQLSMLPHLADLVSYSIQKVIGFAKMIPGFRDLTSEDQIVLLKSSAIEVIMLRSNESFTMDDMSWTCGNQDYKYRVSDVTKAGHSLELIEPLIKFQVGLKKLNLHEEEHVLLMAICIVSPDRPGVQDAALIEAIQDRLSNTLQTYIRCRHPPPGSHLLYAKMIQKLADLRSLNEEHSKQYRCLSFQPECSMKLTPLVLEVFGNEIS
# Outline: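 Fluorescence polarization assay of VDR binding to Alexa 647-labelled SRC2-3 coactivator peptide: 800nM VDR with 5uM LG19078 agonist, compounds, 2 h at room temperature, read Ex 620 nm/Em 688 nm.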
# [9] = target: Rap guanine nucleotide exchange factor 3 (Homo sapiens) (UniProt O95398); assay: Confirmatory qHTS for agonist of cAMP-regulated guanine nucleotide exchange factor 3 (EPAC1) (AID 1645881);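 also: EPAC1 catalysed release of BODIPY-GDP from Rap1B seen as fluorescence loss; nearly all actives have a fitted effect of over 75% in size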
# Chain of Rap guanine nucleotide exchange factor 3 (Homo sapiens) (O95398 whole entry, looked up): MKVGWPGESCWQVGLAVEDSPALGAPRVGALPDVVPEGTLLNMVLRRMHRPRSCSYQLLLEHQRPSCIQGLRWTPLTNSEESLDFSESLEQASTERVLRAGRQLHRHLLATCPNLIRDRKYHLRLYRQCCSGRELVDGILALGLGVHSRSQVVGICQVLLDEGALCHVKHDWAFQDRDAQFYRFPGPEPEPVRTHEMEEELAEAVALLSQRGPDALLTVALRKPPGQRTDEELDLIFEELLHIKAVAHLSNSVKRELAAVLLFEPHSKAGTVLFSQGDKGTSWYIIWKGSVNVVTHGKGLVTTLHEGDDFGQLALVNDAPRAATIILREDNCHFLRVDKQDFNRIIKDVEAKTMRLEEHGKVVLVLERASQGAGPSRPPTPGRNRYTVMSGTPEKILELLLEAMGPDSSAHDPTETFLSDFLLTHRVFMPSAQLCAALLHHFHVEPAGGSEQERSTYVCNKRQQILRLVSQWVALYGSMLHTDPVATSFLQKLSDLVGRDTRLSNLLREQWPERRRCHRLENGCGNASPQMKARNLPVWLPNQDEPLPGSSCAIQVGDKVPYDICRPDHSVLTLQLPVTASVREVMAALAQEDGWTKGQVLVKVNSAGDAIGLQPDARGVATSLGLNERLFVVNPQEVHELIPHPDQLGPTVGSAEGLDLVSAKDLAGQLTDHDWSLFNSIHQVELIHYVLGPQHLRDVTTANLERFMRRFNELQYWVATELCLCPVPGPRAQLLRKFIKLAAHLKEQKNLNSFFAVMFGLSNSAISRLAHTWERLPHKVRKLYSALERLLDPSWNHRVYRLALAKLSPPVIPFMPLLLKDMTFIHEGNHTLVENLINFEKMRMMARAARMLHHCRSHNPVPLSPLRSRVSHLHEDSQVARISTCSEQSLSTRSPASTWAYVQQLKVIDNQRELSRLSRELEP
# [10] = target: Rap guanine nucleotide exchange factor 4 (Homo sapiens) (UniProt Q8WZA2); assay: Confirmatory qHTS for agonist of cAMP-regulated guanine nucleotide exchange factor 4 (EPAC2) (AID 1645884);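 also: nucleotide exchange releases bodipy-GDP from Rap1 and this lowers its fluorescence; nearly all actives have a fitted effect of over 65% in size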
# Chain of Rap guanine nucleotide exchange factor 4 (Homo sapiens) (Q8WZA2 whole entry, looked up): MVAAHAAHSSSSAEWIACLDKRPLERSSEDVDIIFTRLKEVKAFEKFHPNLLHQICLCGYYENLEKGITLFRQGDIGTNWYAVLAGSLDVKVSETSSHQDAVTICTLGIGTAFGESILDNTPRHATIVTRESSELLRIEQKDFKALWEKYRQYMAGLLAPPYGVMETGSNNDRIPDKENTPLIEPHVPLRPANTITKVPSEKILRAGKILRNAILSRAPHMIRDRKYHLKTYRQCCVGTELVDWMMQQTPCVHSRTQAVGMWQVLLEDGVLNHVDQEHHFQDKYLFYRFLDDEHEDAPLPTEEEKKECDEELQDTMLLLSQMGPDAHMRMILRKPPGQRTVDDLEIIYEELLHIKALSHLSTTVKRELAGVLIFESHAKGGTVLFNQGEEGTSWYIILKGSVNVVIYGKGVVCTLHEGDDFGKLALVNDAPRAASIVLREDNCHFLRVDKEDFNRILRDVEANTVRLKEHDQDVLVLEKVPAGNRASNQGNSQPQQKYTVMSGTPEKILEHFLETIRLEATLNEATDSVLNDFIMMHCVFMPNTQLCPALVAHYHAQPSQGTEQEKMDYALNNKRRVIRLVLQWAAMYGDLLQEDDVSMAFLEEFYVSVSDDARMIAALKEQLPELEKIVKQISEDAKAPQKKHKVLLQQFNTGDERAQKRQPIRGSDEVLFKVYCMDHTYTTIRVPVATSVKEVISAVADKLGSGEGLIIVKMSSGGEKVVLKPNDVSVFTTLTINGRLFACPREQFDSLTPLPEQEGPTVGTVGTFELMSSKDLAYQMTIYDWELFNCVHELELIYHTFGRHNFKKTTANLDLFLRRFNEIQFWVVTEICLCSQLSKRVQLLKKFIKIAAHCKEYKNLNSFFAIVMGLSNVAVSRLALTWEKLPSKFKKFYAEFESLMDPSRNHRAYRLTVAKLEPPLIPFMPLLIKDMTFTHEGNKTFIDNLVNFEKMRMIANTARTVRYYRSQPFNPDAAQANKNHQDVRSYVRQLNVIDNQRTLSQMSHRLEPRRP
# [11] = target: Rap guanine nucleotide exchange factor 4 (Homo sapiens) (UniProt Q8WZA2); assay: Confirmatory qHTS for antagonist of cAMP-regulated guanine nucleotide exchange factor 4 (EPAC2) (AID 1645885); also: nearly all actives have a fitted effect of over 25% in size
# [12] = target: Rap guanine nucleotide exchange factor 3 (Homo sapiens) (UniProt O95398); assay: Counterscreen qHTS for antagonist of cAMP-regulated guanine nucleotide exchange factor 3 (EPAC1) (AID 1645888);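 also: fluorescence loss as bound BODIPY-GDP is released from Rap1B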
# Outline: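 Measured: fluorescence of BODIPY-GDP bound to Rap1B, which falls as exchange proceeds. Conditions include 50 uM competing GDP, 5 and 30 min reads, and a later cAMP challenge for antagonist detection.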
# [13] = target: Rap guanine nucleotide exchange factor 3 (Homo sapiens) (UniProt O95398); assay: Confirmatory qHTS for antagonist of cAMP-regulated guanine nucleotide exchange factor 3 (EPAC1) (AID 1645880); also: nearly all actives have a fitted effect of over 55% in size
# Outline: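 Nucleotide exchange uses 100 nM EPAC1, 250 nM RAP1B-BODIPY-GDP and 50 uM GDP, with compounds in a concentration-titration series. After 5 min at room temperature, fluorescence (480 nm ex/540 nm em) is read every 5 min for 30 min. Data are normalized to control ATA and DMSO.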
smiles,measurement,setting,value
CCCCc1cc2c(cn1)C(=O)C(C)(OC(C)=O)C(=O)C2 (stereo not given),Potency,[1],1.69 µM (active)
same,"activity, negative = inhibition",[1],-3.91% [at 1.12 µM]
same,Potency,[2],1.69 µM (active)
same,Potency,[3],2.13 µM (active) and 1.69 µM (active)
same,Potency,[4],inactive
same,Potency,[5],inactive
same,Potency,[6],inactive
C[C@@H]1CC[C@H]2C(=O)O[C@@H](COc3ccc(C(C)(C)C)cc3)CN2[C@H]1c1ccc(Br)cc1,Potency,[1],inactive
same,Potency,[2],inactive
same,Potency,[6],inactive
C=CC[C@@H]1C=C[C@@H](Oc2ccc(OC)cc2)[C@H](COC(=O)c2ccc(Br)cc2)O1,Potency,[1],inactive
same,Potency,[2],inactive
same,Potency,[3],inactive
same,Potency,[6],inactive
C=CC1=C2C=C(C3CC3)N(c3ccc(OC)cc3)C=C2C(=O)C(C)(OC(=O)c2ccco2)C1=O (stereo not given),"activity, negative = inhibition",[1],0.839% [at 1.12 µM]
same,Potency,[2],inactive
same,Potency,[6],inactive
COC[C@@H](OC(C)=O)[C@H]1OCc2ccccc2[C@@H]1C=Cc1ccccc1,Potency,[1],inactive
same,Potency,[2],inactive
same,Potency,[6],inactive
CCOC(=O)C1=NO[C@@]2(C=C(Br)C(=O)[C@H]3O[C@H]32)C1,Potency,[7],11.2 µM (active)
same,Potency,[5],inactive
same,Potency,[8],12.6 µM (active)
same,Potency,[6],inactive
COc1ccc2c(c1)[C@@]1(OCCC=C[C@@H]1C)C(=O)N2Cc1ccc(F)cc1,Potency,[1],inactive
same,Potency,[6],inactive
CC(CCN1CCCc2nc(C)c(C)cc21)=NOC[C@@H](C)[C@H](OCc1ccccc1)C(C)C,Potency,[1],inactive
same,Potency,[2],inactive
same,Potency,[6],inactive
COC[C@@H](O)[C@H]1OCc2ccccc2[C@@H]1C=Cc1ccccc1,Potency,[6],inactive
CCCCCCCc1cc2c(cn1)C(=O)C(C)(OC(C)=O)C(O)=C2Cl (stereo not given),Potency,[1],1.89 µM (active)
same,Potency,[6],inactive
CC(CCN1CCCCc2nc(C)c(C)cc21)=NO[C@H](C)CN1CCCc2nc(C)c(C)cc21,Potency,[6],inactive
CCCCC1=CC2=CC(=O)C(C)(OC(=O)CCc3ccccc3)C(=O)C2=CO1 (stereo not given),Potency,[1],inactive
same,Potency,[2],inactive
same,Potency,[3],inactive
same,Potency,[4],inactive
same,Potency,[5],inactive
same,Potency,[6],inactive
same,outcome,[9],inactive
same,activation,[10],0% [at 17.1 µM]
same,"activity change, negative = inhibition",[11],20.8% [at 12.7 µM]
same,"activity change, negative = inhibition",[12],1.91% [at 30.8 µM]
COCOc1cc(OC)ccc1C(=O)C=Cc1ccc([N+](=O)[O-])cc1,Potency,[1],1.5 µM (active)
same,Potency,[2],1.69 µM (active)
same,Potency,[6],inactive
CC(C)=NO[C@@H](C)CN1CCCc2nc(C)c(C)cc21,Potency,[6],inactive
COC(=O)C1=C(C(=O)OC)[C@@H]2N(C)c3ccccc3[C@@]23C[C@@H](CO)N(C(=O)NC2CCCCC2)C3=N1,Potency,[1],inactive
same,Potency,[6],inactive
C[C@@H]1C=CCCO[C@]12C(=O)N(Cc1ccc(Br)cc1)c1ccccc12,Potency,[1],inactive
same,Potency,[2],inactive
same,Potency,[3],inactive
same,Potency,[6],inactive
c1ccc(-c2nc(-c3cccs3)c(NC3CCCCC3)o2)cc1,Potency,[6],inactive
CC1=CC[C@@H](COc2ccccc2)O[C@@]2(C1)C(=O)N(Cc1ccccc1C(F)(F)F)c1ccccc12,Potency,[1],inactive
same,Potency,[6],inactive
C[C@H](NC(=O)N1CCc2nc(-c3ccccc3)c3c(c2C1)CO[C@@H](C)C3)c1ccccc1,"activity, negative = inhibition",[1],3.91% [at 1.12 µM]
same,Potency,[2],inactive
same,Potency,[6],inactive
C=CCCCC=C(C)[C@H](OCc1ccc(OC)cc1)[C@H](CCC=C(C)C(N)=O)OC,Potency,[1],inactive
same,Potency,[6],inactive
Cc1ccc(C(=O)OC[C@H]2O[C@H](Cl)C[C@H]2OC(=O)c2ccc(C)cc2)cc1,Potency,[1],1.69 µM (active)
same,Potency,[6],inactive
C=CC1=C2C=C(C3CC3)N(CCCOC(C)C)C=C2C(=O)C(C)(OC(=O)c2ccco2)C1=O (stereo not given),"activity, negative = inhibition",[1],4.15% [at 1.12 µM]
same,Potency,[2],inactive
same,Potency,[3],inactive
same,Potency,[6],inactive
FC(F)(F)c1ccc(-c2nc(-c3ccccc3)oc2NCc2ccccc2)cc1,Potency,[6],inactive
Cc1ccccc1Nc1oc(-c2ccccc2)nc1-c1ccccc1F,Potency,[6],inactive
CCO[C@H](c1cc(OC)cc([N+](=O)[O-])c1OC)[C@H](C)[C@@H](OC)[C@H](C)C=CCC(=O)OC,Potency,[1],inactive
same,Potency,[6],inactive
COC1=C[C@@H](C(=O)N[C@H]2CCCC[C@H]2NC(C)=O)[C@@H](C)[C@H](c2ccccc2)CC1=O,Potency,[1],inactive
same,Potency,[2],inactive
same,Potency,[6],inactive
COC(=O)CCC(=O)OC1(C)C(=O)C=C2C=C(C3CC3)N(CCCOC(C)C)C=C2C1=O (stereo not given),Potency,[4],inactive
same,Potency,[5],inactive
same,Potency,[6],inactive
same,Potency,[13],inactive
same,outcome,[9],inactive
same,outcome,[10],inactive
same,Potency,[11],inactive
same,outcome,[12],inactive
COC(=O)CCC(=O)OC1(C)C(=O)C=C2C=C(C3CC3)N(CCc3c[nH]c4ccccc34)C=C2C1=O (stereo not given),Potency,[1],inactive
same,Potency,[2],inactive
same,Potency,[6],inactive
COC(=O)C1=C(C(=O)OC)[C@@H]2N(C)c3ccccc3[C@@]23C[C@@H](CO)N(C(=O)Nc2ccc(C(F)(F)F)cc2)C3=N1,Potency,[6],inactive
CC(CCN1CCCc2nc(C)c(C)cc21)=NO[C@@H](C)CN1CCCCc2nc(C)c(C)cc21,Potency,[6],inactive
COCOc1cc(OC)ccc1C(=O)C=Cc1ccc2c(c1)OCO2,Potency,[6],inactive
CC(C)=CCCC(C)=CCN1C(=O)[C@@]2(C[C@@H](C)C[C@@H](C)O2)c2ccccc21,Potency,[1],inactive
same,Potency,[6],inactive
COC(=O)N[C@@H](c1ccco1)[C@]1(C(=O)OC)CCCC1=O,Potency,[1],inactive
same,Potency,[2],inactive
same,Potency,[3],inactive
same,Potency,[6],inactive
C=CCOC(=O)C1(C(NC(=O)OC)c2ccccc2)C(=O)Cc2ccccc21 (stereo not given),Potency,[1],inactive
same,Potency,[2],inactive
same,Potency,[3],inactive
same,Potency,[6],inactive
CCCCc1nc2c(c3c1C[C@H](C)OC3)CN(C(=O)c1ccco1)CC2,"activity, negative = inhibition",[1],-0.515% [at 1.12 µM]
same,Potency,[2],inactive
same,Potency,[3],inactive
same,Potency,[6],inactive
CO[C@H](c1ccccc1Br)[C@H](C)C=CCCO,Potency,[1],inactive
same,Potency,[2],inactive
same,Potency,[3],inactive
same,Potency,[4],inactive
same,Potency,[6],inactive
C=C(C)C(=O)C=Cc1ccc(Br)cc1,Potency,[1],inactive
same,Potency,[2],inactive
same,Potency,[3],inactive
same,Potency,[6],inactive
C[C@@H]1C(c2ccccc2)CC(=O)C(=O)C[C@@H]1C(=O)N1CCCC1 (stereo not given in full),Potency,[1],inactive
same,Potency,[2],inactive
same,Potency,[3],inactive
same,Potency,[4],inactive
same,Potency,[6],inactive
CC[C@H](C)[C@@H](NC(=O)O[C@@H]1C(=O)c2cc(OC)ccc2O[C@H]1c1ccc(OC)c(Br)c1)C(=O)OC,Potency,[1],inactive
same,Potency,[2],inactive
same,Potency,[3],inactive
same,Potency,[6],inactive
